Measured values reported in PubChem BioAssay.
The source made the active and inactive calls.

assay: optical density shifts of acrAB sulA E. coli – strain DRC41, OD650, 48 h, E. coli filamentation inducer project, primary screen (AID 1152); details: higher = more signal, called active from +8 up or from −8 down;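 further: E. coli MC1000 strain DRC41 lacking acrAB efflux pump and sulA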

Row | Structure (SMILES) | z-score
1 | COC(=O)[C@@]1(Cc2ccc(F)cc2)[C@H]2c3cc(C(=O)N4CCCC4)n(CCc4c[nH]c5ccccc45)c3C[C@H]2CN1C(=O)c1ccccc1 | -2.35 (inactive)
2 | COc1ccc(CCNC(=O)[C@@]2(c3ccc([N+](=O)[O-])cc3)CC(=O)N(C3CCCCC3)[C@@H]2c2ccc(CO)cc2)cc1 | 1.31 (inactive)
3 | O=C(O)[C@@H]1[C@@H]2C(=O)N(c3ccccc3)C(=O)[C@@H]2C[C@@H]1Sc1ccccc1 | -1.52 (inactive)
4 | C=CC[C@@H](OC(=O)Nc1ccc(SC)cc1)c1ccc(O)c(F)c1 | 0.959 (inactive)
5 | COCCOC(=O)N1C(=O)[C@@]2(c3cc(C#CC4=CCCCC4)ccc31)[C@H](C(=O)Nc1nc3ccccc3s1)[C@H]1C(=O)O[C@H](c3ccccc3)[C@H](c3ccccc3)N1[C@@H]2c1ccc(O)cc1 | -0.61 (inactive)
6 | CC(C)C[C@@H]1NC(=O)[C@@H]2C[C@H](C(=O)NCCCCCCN)[C@H](c3cccc(OCCO)c3)N2C1=O | 0.831 (inactive)
7 | COCCOC(=O)N1C(=O)[C@@]2(c3cc(C#CCNC(N)=O)ccc31)[C@H](C(N)=O)[C@H]1C(=O)O[C@H](c3ccccc3)[C@H](c3ccccc3)N1[C@@H]2c1ccccc1OCCO | -0.77 (inactive)

assay: probe aLefty1 binding on compound microarray – biochemical, small-molecule microarray, 635/667 nm fluorescence, primary screen (AID 1153); details: higher = more signal;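 further: score merges spot fluorescence with signal-to-noise ratio from the scanned slide images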

Row | Structure (SMILES) | composite z-score
8 | CC(c1ccccc1)C(O)C1C=CC2C(=O)N(C)C(=O)C2N1Nc1ccccc1 (configuration not stated) | 0.146
9 | Cc1ccc(N2C(=O)c3ccccc3[C@@H](C(=O)NCCCN(C)C)[C@@H]2c2ccc(CO)cc2)nc1 | -0.724
10 | CCCCC(CC)C(O)C1C=CC2C(=O)N(C)C(=O)C2N1Nc1ccccc1 (configuration not stated) | 0.443
11 | C=CCNC(=O)[C@@H]1[C@H]2C(=O)O[C@H](c3ccccc3)[C@H](c3ccccc3)N2[C@H](c2ccc(O)cc2)[C@@]12C(=O)N(C(=O)OCCOC)c1ccc(C#CC3=CCCCC3)cc12 | 0.319
12 | NCCCCCCNC(=O)[C@@H]1C[C@@H]2C(=O)N[C@@H](CCCCN)C(=O)N2[C@@H]1c1ccc(O)cc1 | 0.614
13 | Cc1ccc(C(C)CC(O)C2C=CC3C(=O)N(c4ccccc4)C(=O)C3N2Nc2ccccc2)o1 (configuration not stated) | 0.738
14 | COCCOC(=O)N1C(=O)[C@@]2(c3cc(C#CC4(O)CCCCCC4)ccc31)[C@H](C(=O)N1CCc3cc(OC)c(OC)cc3C1)[C@H]1C(=O)O[C@H](c3ccccc3)[C@H](c3ccccc3)N1[C@@H]2c1ccc(OCCO)cc1 | -0.469
15 | COC(=O)[C@@]1(Cc2ccc(OC)cc2)[C@H]2c3cc(C(=O)N(C)C)n(Cc4ccc(OC(F)(F)F)cc4)c3C[C@H]2CN1C(=O)c1ccccc1 | 0.407
16 | CCCCCN1CC=CC23O[C@@H]4C=CCCOC(=O)C4[C@H]2C(=O)N(CCCCCCO)[C@@H]3C1=O (some centres not stated) | -0.324
17 | COCCOC(=O)N1C(=O)[C@@]2(c3cc(C#CC4=CCCCC4)ccc31)[C@H](c1ccccc1OCCO)N1[C@H](c3ccccc3)[C@H](c3ccccc3)OC(=O)[C@H]1[C@@H]2C(=O)N1CCN(c2ncccn2)CC1 | 1.04
18 | NC(=O)[C@@]1(Cc2ccccc2)COC(c2ccc(OCCCO)cc2)=N1 | 0.533
19 | N#Cc1ccc(NN2C(C(O)c3ccc(Br)cc3)C=CC3C(=O)N(c4ccccc4)C(=O)C32)cc1 (configuration not stated) | 0.57
20 | CCOC(=O)C[C@H]1[C@H](OC(=O)c2ccccc2-c2ccccc2)[C@@H](NC(=O)c2ccc3ccccc3c2)c2cc(OCCCO)ccc2N1C(=O)c1ccccc1 | -0.152
21 | O=C1NC(=O)C2C1C=CC(C(O)c1ccco1)N2Nc1ccc(Cl)cc1Cl (configuration not stated) | -0.0984
22 | C=CCOC(=O)[C@@]1(Cc2ccccc2)C[C@H]2CO[C@H](c3ccc(OC)cc3)N2C1=O | -0.338
23 | COCCCNC(=O)[C@@H]1c2ccccc2C(=O)N(C(C)C)[C@H]1c1ccc(CO)cc1 | 0.142
24 | COC(=O)C1=CC(CCCO)=CC(c2cccs2)N(Cc2cccc(OC(F)(F)F)c2)C=C1C(=O)OC (configuration not stated) | -0.126
25 | [N-]=[N+]=Nc1ccccc1C[C@]1(C(=O)NCC(O)CO)COC(c2ccc(OCCCO)cc2)=N1 (some centres not stated) | 0.0512

Row | Structure (SMILES) | composite z-score
26 | COc1cccc(C)c1NC(=O)O[C@H]1[C@H](OC(=O)Nc2ccc3c(c2)OCO3)[C@@H](OC(=O)Nc2ccc3c(c2)OCO3)[C@@H](OC)O[C@@H]1CO | -0.165
27 | CCCCCCCCCCC(O)C1C=CC2C(=O)N(c3ccccc3)C(=O)C2N1Nc1ccc(C#N)cc1 (configuration not stated) | 0.571
28 | Cc1ccc(F)cc1S(=O)(=O)N[C@@H]1CCN(Cc2ccc(Br)cc2)C1 | -0.0099
29 | C=CC[C@]1(C(=O)N2CCCCC2)N=C(c2ccc(OCCCO)cc2)O[C@H]1c1ccccc1CN=[N+]=[N-] | 0.454
30 | COCC(=C=CC[C@H](O)c1ccc(CO)o1)CCO | -0.198
31 | O=C(c1ccccc1)N1C(=O)[C@]2(Cc3ccccc31)N=C(c1ccc(OCCCO)cc1)O[C@@H]2c1ccccc1 | 0.297
32 | C[N+](C)(C)CCCCCCNC(=O)[C@@H]1C[C@@H]2C(=O)N3CCC[C@H]3C(=O)N2[C@@H]1c1ccc(O)cc1 | -0.021
33 | C=CCC(OC(C)=O)[C@@H]1[C@@H](N(Cc2ccc(-c3ccccc3)cc2)C(=O)c2ccc(-c3ccccc3)cc2)c2cc(OCCCO)ccc2N1C(=O)c1ccc2ccccc2c1 (some centres not stated) | 0.445
34 | CCOC(=O)C1=C[C@@H](C(C)(C)C)N(S(=O)(=O)c2ccc(C)cc2)[C@H]1c1cccc2ccccc12 | 0.0927
35 | O=C1CS(=O)(=O)C(c2cccc([N+](=O)[O-])c2)N1c1ccccc1 (configuration not stated) | 0.683
36 | COC(=O)[C@@]1(Cc2ccc(F)cc2)[C@H]2c3cc(C(=O)N4CCCC4)n(CCc4c[nH]c5ccccc45)c3C[C@H]2CN1C(=O)c1ccccc1 | 1.04
37 | COc1ccc(CCNC(=O)[C@@]2(c3ccc([N+](=O)[O-])cc3)CC(=O)N(C3CCCCC3)[C@@H]2c2ccc(CO)cc2)cc1 | 0.213
38 | O=C(O)[C@@H]1[C@@H]2C(=O)N(c3ccccc3)C(=O)[C@@H]2C[C@@H]1Sc1ccccc1 | -0.0573
39 | C=CC[C@@H](OC(=O)Nc1ccc(SC)cc1)c1ccc(O)c(F)c1 | -0.0573
40 | COCCOC(=O)N1C(=O)[C@@]2(c3cc(C#CC4=CCCCC4)ccc31)[C@H](C(=O)Nc1nc3ccccc3s1)[C@H]1C(=O)O[C@H](c3ccccc3)[C@H](c3ccccc3)N1[C@@H]2c1ccc(O)cc1 | 0.103
41 | CC(C)C[C@@H]1NC(=O)[C@@H]2C[C@H](C(=O)NCCCCCCN)[C@H](c3cccc(OCCO)c3)N2C1=O | 0.393
42 | COCCOC(=O)N1C(=O)[C@@]2(c3cc(C#CCNC(N)=O)ccc31)[C@H](C(N)=O)[C@H]1C(=O)O[C@H](c3ccccc3)[C@H](c3ccccc3)N1[C@@H]2c1ccccc1OCCO | 0.0299
